Records with an inconclusive call do not appear. Unmarked numbers belong to inactive results. The source made the active and inactive calls. Calls follow the shape of the dose curve; as a rule, active = well fitted curve in the direction sought with a large enough effect; inconclusive = small, poorly fitted or top-dose-only effect, or effect the other way, or another doubt; inactive = no such curve, though single readings can be large or run the other way.
Test: Secondary Assay for lipid storage modulators: HepG2 cell LDSA assay for probe SAR
Conditions: HepG2 lipid droplet BODIPY, laser-scanning cytometry, 18-24 h; series mostly up to 46.1 µM; activity, negative = less lipid: at the top concentration
Description: NIH Molecular Libraries Probe Production Centers Network [MLPCN] NIH Chemical Genomics Center [NCGC] MLPCN Grant: 1 R03 MH085686-01 Assay Submitter (PI): Beller, Mathias; Max-Planck-Institut fur Biophysikalische Chemie NCGC Assay Overview: Storing lipids as a reservoir for energy or the anabolism of elementary metabolites is a common feature of probably all cells and is conserved from bacteria to humans. The universal cellular lipid storage organelle is the so-called lipid storage droplet (LD). Although ubiquitous, LDs share a simple structure composed of a hydrophobic core that harbors the storage lipids, which is shielded by a droplet-specific phospholipid monolayer to which proteins are attached. The current model of LD biogenesis involves an incorporation of the lipid core into the membrane leaflets of the endoplasmic reticulum (ER) followed by a subsequent budding-like maturation of a LD, which ultimately pinches off. Once released, LD volume can increase by localized lipogenesis or fusion of existing droplet. Storage lipids are re-mobilized enzymatically by lipase activity. Lipase regulation in the adipocyte is heavily studied and involves multiple components including catecholamine signaling, the LD-associated proteins Perilipin and comparative gene identification (CGI-58) and at least two lipases named hormone sensitive lipase (HSL) and adipocyte triglyceride lipase (ATGL). LD regulation outside of the adipocyte is poorly understood and only few components are known. However, there is an urgent need to learn more about ectopic fat depots as mislocalized storage of lipids, for example in the liver or muscle, is an eminent health problem associated with insulin resistance or the metabolic syndrome.
NCGC Assay Protocol Summary: The assay was performed with HepG2 cells, using an oleic acid feeding protocol similar to the S3 assay. We dispensed 4 uL of cells to give 700 cells/well into Greiner bio-one 1,536-well plates (black walled, clear bottom). Triacsin C (Sigma-Aldrich T-4540), an inhibitor of long-chain fatty acyl CoA synthetase that blocks synthesis of triglycerides, was used as a positive control for lipid under-storage using a final concentration of 20 uM. The orexin antagonist, SB408124 - previously identified to stimulate lipid over-storage, was used as a positive control for lipid over-storage using a final concentration of 20 uM. A total of 23 nL of compound solution of different concentrations were transferred to the assay plates using a Kalypsys pin tool equipped with a 1,536-pin array containing 10-nL slotted pins (FP1S10, 0.457-mm diameter, 50.8 mm long; V&P Scientific). One microliter of oleic acid was added (400 uM final concentration), and the plate was lidded with stainless steel rubber gasket lined lids containing pinholes. After 18-24 h incubation at […] and 95% humidity, 4 uL of the dyes BODIPY 493/503 (Molecular Probes) and the Cell Tracker Red CMTPX dye (Molecular Probes) were added to the wells to stain lipid droplets and enumerate cell number, respectively. Fluorescence was detected by excitation of the fluorophores with a 488-nm laser on an Acumen Explorer (TTP Lab Tech). The total intensity in channel 2 (500-530 nm) reflected lipid droplet accumulation. Cells were detected using channel 3 (575-640 nm) with 5-um width and 100-um depth filters. The ratio of the number of objects in PMT channel 2 over the number of objects in PMT channel 3 was also calculated. Percent activity was computed relative to an internal control (100% inhibited lipid droplet deposition due to the presence of 20 uM Triacsin C), which was added to 32 wells/plate.

Compound	activity, negative = less lipid	Potency
CCn1c(C(=O)NCCc2ccc(OC)c(OC)c2)cc2sccc21	-7.94%	–
COc1ccc(-c2cnc(SCC(=O)Nc3nc(C)cs3)n2Cc2ccco2)cc1	20.8%	–
O=C(NC1CCCc2c1cnn2-c1ccc(F)cc1F)c1ccc(C2(C(F)(F)F)N=N2)cc1 (stereo not given)	7.79%	–
O=C(NCCc1ccc2c(c1)OCO2)c1cc2sccc2n1Cc1ccccc1	11.7%	–
O=C(NC1CCCc2c1cnn2-c1ccc(F)cc1F)c1cccc(=O)[nH]1 (stereo not given)	-20.9%	–
O=C(NC1CCCc2c1cnn2-c1ccc(F)cc1F)c1cnon1 (stereo not given)	-15.8%	–
O=C(NC1CCCc2c1cnn2-c1ccc(F)cc1F)c1ccc2cc[nH]c2c1 (stereo not given)	10.4%	–
O=C(Cc1ccccc1)NC1CCCc2c1cnn2-c1ccc(F)cc1F (stereo not given)	5.04%	–
CCOc1ccc(CCNC(=O)c2ccccn2)cc1OCC	48.1%	–
CCOc1ccc(CCNC(=O)c2cc3sccc3n2CC)cc1OCC	–	11.2 µM (active)
CCOc1ccc(CCNC(=O)c2csc(Br)n2)cc1OCC	-2.6% [at 38.8 µM]	–
COc1ccc(-c2cnc(SCC(=O)Nc3nc(C)cs3)n2-c2ccccc2)cc1	6.49%	–
COc1ccc(CCNC(=O)c2cc3sccc3n2Cc2ccccc2)cc1OC	11.7%	–
O=C(c1cc2sccc2n1Cc1ccccc1)N(CCc1ccc(O)c(O)c1)Cc1ccccc1	0%	–
O=C(NC1CCCc2c1cnn2-c1ccc(F)cc1F)c1cnccn1 (stereo not given)	10.3%	–
CCOc1ccc(CCNC(=O)C2=C(C)OCCO2)cc1OCC	13%	–
CCCn1c(-c2ccc(OC)cc2)cnc1SCC(=O)Nc1nc(C)c(C)s1	6.49%	–
COc1ccc(-c2cnc(SCC(=O)Nc3nccs3)n2Cc2ccccc2)cc1	7.79%	–
Cc1cc(SCc2sc(-c3ccc(C(F)(F)F)cc3)nc2C)ccc1OCC(=O)O	1.3%	–
CCOc1ccc(CCNC(=O)c2cc3sccc3n2Cc2cccnc2)cc1OCC	23.4%	–

Compound	activity, negative = less lipid	Potency
CCOc1ccc(NC(=O)NC2(C(=O)N3CCCCC3)CCCCC2)cc1	-9.09%	–
O=C(NC1CCCc2c1cnn2-c1cc(F)cc(F)c1)c1cccc2nccnc12 (stereo not given)	19.5%	–
Cc1ccc(-c2cnc(SCC(=O)Nc3nc(C)cs3)n2Cc2ccco2)cc1	-16.9%	–
CCOc1ccc(CCNC(=O)c2cc3sccc3n2CC=C(C)C)cc1OCC	-19.5%	–
CCn1c(C(=O)NCCc2ccc(OC)c(OC)c2)cc2sc(Cl)cc21	31.2%	–
O=C(NC1CCCCC1)NC1(C(=O)N2CCCC2)CCCCC1	-5.19%	–
CC1(C)CCC(c2ccc(Cl)cc2)=C(CN2CCN(c3ccc(C(=O)NS(=O)(=O)c4ccc(N[C@H](CCN5CCOCC5)CSc5ccccc5)c(S(=O)(=O)C(F)(F)F)c4)cc3)CC2)C1	87%	–
CCOc1ccc(CCNC(=O)c2cc3sccc3n2Cc2cccc(C)c2)cc1OCC	-22.1%	–
CCOc1ccc(CCNC(C)=O)cc1OCC	15.6%	–
CCn1c(C(=O)NCCc2ccc(OC)cc2)cc2sccc21	-36.7%	–
CCOc1ccc(CCNC(=O)c2cccs2)cc1OCC	40.3%	–
O=C(NC1CCCc2c1cnn2-c1ccccc1F)c1cccc2nccnc12 (stereo not given)	0%	–
CCOc1ccc(CCNC(=O)c2cc3sccc3n2Cc2ccc(Cl)c(F)c2)cc1OCC	-7.79%	–
Cc1ccc(-c2cnc(SCC(=O)Nc3nccs3)n2Cc2ccco2)cc1	13%	–
O=C(Nc1ccccc1-c1cn2c(CN3CCNCC3)csc2n1)c1cnc2ccccc2n1	–	11.2 µM (active)
CCOC(=O)C1CCN(C(=O)C2(NC(=O)Nc3ccccc3Cl)CC2)CC1	-15.6%	–
CCOc1ccc(CCNC(=O)c2cc3sccc3n2Cc2ccc(OC(F)F)cc2)cc1OCC	-20.8%	–
CCOc1ccc(CCNC(=O)c2cc3sccc3n2C)cc1OCC	–	25 µM (active)
CCOc1ccc(CCNC(=O)c2cc3sc(CC)cc3n2C)cc1OCC	20.8%	–
COc1ccc(-n2ncc3c2CCCC3NC(=O)c2cnc(C)cn2)cc1 (stereo not given)	–	12.5 µM (active)

— PubChem BioAssay AID492960 (National Center for Advancing Translational Sciences (NCATS), 2010)
